DUSP1 inh: blocks human MKP-1 phosphatase activity. inhibition, %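 (compounds tested at a single concentration somewhere between 10 and 100 µM)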. recombinant MKP-1, OMFP hydrolysis fluorescence. hit rate 0.15% among 65,000. P28562;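 active means inhibition above about 50%, limit read from the data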
M1 ag: agonists of M1 muscarinic receptor; CHO-M1 cells, Fluo-4 calcium fluorescence, agonist mode; stronger effect = higher value; B-score at 10 µM; hit rate 3% among 64,000; AID 626;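 active means fluorescence rise, raw or as B-score row- and column-corrected plate score, outside the 99.7% band of its plate's samples, either direction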
Hsp90 block: displaces geldanamycin probe from tumor Hsp90. inhibition, % at 30 µM. P07900. hit rate 0.35% among 64,000. NCI-N417 lysate Hsp90, Cy3B-geldanamycin FP displacement;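 active means inhibition above 50%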
M1 antag: blocks the rat M1 muscarinic receptor response to acetylcholine. CHO-M1 cells, Fluo-4 calcium, ACh EC80 antagonist mode; stronger effect = lower value. B-score at 10 µM. AID 628. hit rate 3.4% among 64,000;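 active means calcium fluorescence response, raw or row-and-column corrected B-score, differing from the plate sample mean either way at a set confidence level, mostly lower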
Target sequence (P08482 whole entry, looked up): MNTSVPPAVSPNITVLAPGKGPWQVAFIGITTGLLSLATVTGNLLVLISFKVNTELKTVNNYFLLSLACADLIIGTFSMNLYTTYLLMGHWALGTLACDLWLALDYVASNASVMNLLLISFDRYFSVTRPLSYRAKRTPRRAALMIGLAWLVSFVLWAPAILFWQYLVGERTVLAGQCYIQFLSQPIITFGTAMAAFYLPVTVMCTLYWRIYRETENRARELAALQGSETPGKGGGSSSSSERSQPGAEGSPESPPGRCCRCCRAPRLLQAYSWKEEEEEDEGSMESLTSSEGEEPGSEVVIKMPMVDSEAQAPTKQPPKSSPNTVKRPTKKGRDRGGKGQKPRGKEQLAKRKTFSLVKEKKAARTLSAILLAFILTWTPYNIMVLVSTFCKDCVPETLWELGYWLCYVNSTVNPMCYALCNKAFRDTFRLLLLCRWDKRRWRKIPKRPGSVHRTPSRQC
Cdc25B inh: inhibitors of human Cdc25B phosphatase. hit rate 0.1% among 65,000. recombinant Cdc25B, OMFP fluorescence Ex485/Em525. inhibition, %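 (compounds tested at 10 µM final in the well)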. P30305. AID 368; in the data active means inhibition above about 50%
MMP-13 inhibitor: inhibitors of human MMP13 | P45452 | MMP-13 fTHP FRET cleavage, Mca fluorescence | inhibition, % at 4 µM | hit rate 0.07% among 65,000 | AID 570;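 active means inhibition above the mean of compound-free control plate wells plus 3 SD, cut at about 14% in these data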
M1 antag confirm: confirmation of rat M1 muscarinic receptor antagonists; shares compounds with M1 antag; CHO-M1 cells, Fluo-4 calcium, ACh EC80 antagonism; stronger effect = lower value; calcium response (max-min fluorescence) at 10 µM; hit rate 43% among 1,700; AID 677;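 active means calcium response below the same-plate mean of wells given acetylcholine alone at its 80%-effect dose, minus 3 SD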
mGluR4 antag: acts on human mGluR4 in M1 antagonist selectivity test. shares compounds with M1 antag. CHO-mGluR4 calcium flux, Fluo-4 fluorescence, glutamate EC80; stronger effect = lower value. fluorescence response (max-min) at 10 µM. hit rate 0.9% among 1,700;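 active means fluorescence response below the plate's average for near-maximal glutamate wells, less 3 SD of those wells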;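 further: raw unnormalized fluorescence span taken in the window right after glutamate addition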
A number is an active result. A selection: hits, their analogues and other compounds. The true share with any hit is near 6.1%.

CN1C(=O)NC(c2ccc(O)cc2)C(C(=O)c2cccs2)C1(O)C(F)(F)F (configuration not stated) was read as DUSP1 inh inactive, M1 ag inactive, Hsp90 block inactive, M1 antag -3.3, Cdc25B inh inactive, MMP-13 inhibitor inactive, M1 antag confirm inactive and mGluR4 antag inactive.
Cn1c(C(=O)NCCCN2CCCCCC2)cc2c(=O)n(C)c3ccccc3c21 was read as DUSP1 inh inactive, M1 ag inactive, Hsp90 block inactive, M1 antag -3.2, Cdc25B inh inactive, MMP-13 inhibitor inactive, M1 antag confirm 511 and mGluR4 antag inactive.
Screening COc1cc2c(=O)n(Cc3ccco3)c(=O)n(CC(=O)c3ccc(Br)cc3)c2cc1OC returned DUSP1 inh inactive, M1 ag inactive, Hsp90 block inactive, M1 antag inactive, Cdc25B inh inactive and MMP-13 inhibitor inactive.
`O=C(CCn1nc(-c2ccccc2)ccc1=O)N1CCOCC1` gave DUSP1 inh inactive, M1 ag inactive, Hsp90 block inactive, M1 antag inactive, Cdc25B inh inactive and MMP-13 inhibitor inactive.
`CN(C)CCOC(=O)C1(c2ccccc2)CCOCC1` gave DUSP1 inh inactive, M1 ag inactive, Hsp90 block inactive, M1 antag -3.2, Cdc25B inh inactive, MMP-13 inhibitor inactive, M1 antag confirm 362 and mGluR4 antag inactive.
Screening c1coc(CNc2nc(N3CCCCC3)nc3ccccc23)c1 returned DUSP1 inh inactive, M1 ag inactive, Hsp90 block inactive, M1 antag -1.5, Cdc25B inh inactive, MMP-13 inhibitor inactive, M1 antag confirm inactive and mGluR4 antag inactive.
`CCCC(CCC(=O)NC1CCCCC1)C(=O)O` (configuration not stated) gave DUSP1 inh inactive, M1 ag inactive, Hsp90 block inactive, M1 antag inactive, Cdc25B inh inactive and MMP-13 inhibitor inactive.
`CCOc1ccc(Nc2nc(Cc3nnc(SCC(N)=O)o3)cs2)cc1` gave DUSP1 inh inactive, M1 ag inactive, Hsp90 block inactive, M1 antag -1.7, Cdc25B inh inactive, MMP-13 inhibitor inactive, M1 antag confirm inactive and mGluR4 antag inactive.
CSc1ccc(-c2nnn(Cc3ccc(C)cc3)n2)cc1 was read as DUSP1 inh inactive, M1 ag inactive, M1 antag -5.41, Cdc25B inh inactive, M1 antag confirm inactive and mGluR4 antag inactive.
CCOC(=O)c1ccc(-n2[nH]c(-c3ccccc3)cc2=O)cc1 was read as DUSP1 inh inactive, M1 ag inactive, Hsp90 block inactive, M1 antag -17, Cdc25B inh inactive, MMP-13 inhibitor inactive, M1 antag confirm inactive and mGluR4 antag inactive.
CC(=O)N(CC1CCCO1)c1nnc(-c2cnccn2)s1 (configuration not stated) was read as DUSP1 inh inactive, M1 ag inactive, Hsp90 block inactive, M1 antag inactive, Cdc25B inh inactive and MMP-13 inhibitor inactive.
Cc1nnc(SCC(=O)N2CCN(S(=O)(=O)c3ccccc3)CC2)n1Cc1ccccc1 was read as DUSP1 inh inactive, M1 ag inactive, Hsp90 block inactive, M1 antag -6.36, Cdc25B inh inactive, MMP-13 inhibitor inactive, M1 antag confirm 350 and mGluR4 antag inactive.
`COC(=O)c1cc(NC(=O)C23CCC(C)(C(=O)O2)C3(C)C)cc(C(=O)OC)c1` (configuration not stated) gave DUSP1 inh inactive, M1 ag inactive, Hsp90 block inactive, M1 antag inactive, Cdc25B inh inactive and MMP-13 inhibitor inactive.
`CCOC(=O)c1ccc(NC(=O)c2ccc(CN3CCOCC3)cc2)cc1` gave DUSP1 inh inactive, M1 ag inactive, Hsp90 block inactive, M1 antag -7.3, Cdc25B inh inactive, MMP-13 inhibitor inactive, M1 antag confirm 418 and mGluR4 antag inactive.
O=S(=O)(CCN1CCN(C(c2ccccc2)c2ccccc2)CC1)C(F)(F)F was read as DUSP1 inh inactive, M1 ag inactive, Hsp90 block inactive, M1 antag -3.8, Cdc25B inh inactive, MMP-13 inhibitor inactive, M1 antag confirm 387 and mGluR4 antag inactive.
Screening CCn1c(SCC(=O)N2CCN(S(=O)(=O)c3ccccc3)CC2)nnc1-c1cccs1 returned DUSP1 inh inactive, M1 ag inactive, Hsp90 block inactive, M1 antag inactive, Cdc25B inh inactive and MMP-13 inhibitor inactive.
CCn1c(=O)c(C(=O)Nc2nc3ccccc3[nH]2)c(O)c2ccccc21 was read as DUSP1 inh inactive, M1 ag inactive, Hsp90 block inactive, M1 antag inactive, Cdc25B inh inactive and MMP-13 inhibitor inactive.
Screening Cn1c(/C(C#N)=C/C2CC=CCC2)nc2ccccc21 (configuration not stated) returned DUSP1 inh inactive, M1 ag inactive, Hsp90 block inactive, M1 antag inactive, Cdc25B inh inactive and MMP-13 inhibitor inactive.
CCN(CC)CCCn1c(C)cc2c(c1=O)C(c1cc(OC)c(OC)cc1OC)C(C#N)=C(N)O2 (configuration not stated) was read as DUSP1 inh inactive, M1 ag inactive, Hsp90 block inactive, M1 antag -11, Cdc25B inh inactive, MMP-13 inhibitor inactive, M1 antag confirm 279 and mGluR4 antag inactive.
Screening CCn1c(SCC(=O)O)nnc1C1CCCCC1 returned DUSP1 inh inactive, M1 ag inactive, Hsp90 block inactive, M1 antag -4.7, Cdc25B inh inactive, MMP-13 inhibitor inactive, M1 antag confirm inactive and mGluR4 antag inactive.
Cc1ccc2[nH]c3c(c2c1)CCC3=O was read as DUSP1 inh inactive, M1 ag inactive, Hsp90 block inactive, M1 antag inactive, Cdc25B inh inactive and MMP-13 inhibitor inactive.
Screening c1coc(CNc2ncnc3sc4c(c23)CCCCC4)c1 returned DUSP1 inh inactive, M1 ag inactive, Hsp90 block inactive, M1 antag inactive, Cdc25B inh inactive and MMP-13 inhibitor inactive.
`COc1cccc(OC)c1OCCNCC1CSc2ccccc2O1` (configuration not stated) gave Hsp90 block inactive.
CCn1c(=O)cc(OCC(=O)Nc2cccnc2)c2ccccc21 was read as DUSP1 inh inactive, M1 ag inactive, Hsp90 block inactive, M1 antag -1.7, Cdc25B inh inactive, MMP-13 inhibitor inactive, M1 antag confirm inactive and mGluR4 antag inactive.
Screening CC1(C)Cc2c(c(N3CCOCC3)nc3sc(-c4ccc(C(=O)O)o4)c(N)c23)CO1 returned DUSP1 inh inactive, M1 ag inactive, Hsp90 block inactive, M1 antag inactive, Cdc25B inh inactive and MMP-13 inhibitor inactive.

Assay outcomes: PubChem, several laboratories
